Source: PubChem
Only some compounds are listed: those with a hit (about 5.4% of all), similar ones and a draw of the others.
A3A deaminase: APOBEC3A ssDNA deaminase inhibitors, primary screen, selectivity assay for APOBEC3G inhibitor project, biochemical, FAM/TAMRA oligo cleavage fluorescence; DNA dC->dU-editing enzyme APOBEC-3A (Homo sapiens), P31941; recombinant A3A, FAM/TAMRA ssDNA deamination fluorescence; inhibition, % at 20 µM; actives 0.41% (n = 330,000); AID 493011, 2011;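 active = at least 40% inhibition at 20 µM here, with at most 30% in a related deaminase screen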
Target sequence (P31941 whole entry, looked up): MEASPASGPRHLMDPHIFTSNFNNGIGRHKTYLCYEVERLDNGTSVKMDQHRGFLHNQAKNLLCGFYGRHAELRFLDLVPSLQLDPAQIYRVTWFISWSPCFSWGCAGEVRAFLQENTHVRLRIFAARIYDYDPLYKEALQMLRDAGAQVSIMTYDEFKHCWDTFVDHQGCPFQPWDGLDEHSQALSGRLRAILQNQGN
aDG glyco act: activators of alpha-DG glycosylation, primary screen, uHTS, Pro5-aDG cells, AlphaScreen; alpha-DG glycosylation AlphaScreen (IIH6); 0% Pro5, 100% B10-LARGE cell signal; actives 0.22% (n = 360,000); activation, % at 10 µM; AID 624168, 2012;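 active = activation of at least 8% versus controls, or a plate z-score of at least 8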;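 also: Pro5 are CHO cells carrying HIG-tagged alpha-DG that lacks glycosylation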
PHOSPHO1 inh: PubChem AID 1565. Phosphoethanolamine/phosphocholine phosphatase (Homo sapiens), Q8TCT1. recombinant PHOSPHO1, absorbance phosphatase assay. inhibition, % at 13.3 µM. actives 1.1% (n = 290,000); in the data active = inhibition above about 60%
ALR H2O2 inh: inhibitors of human ALR sulfhydryl oxidase, primary screen, biochemical, H2O2 detection, HRP-luminol luminescence, single point. FAD-linked sulfhydryl oxidase ALR (Homo sapiens), P55789. purified ALR, DTT oxidation. inhibition, % (concentration not given with the values). actives 3.8% (n = 290,000). AID 485317, 2010;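 active = mean replicate inhibition above about 79%, with every replicate also reaching it, limit read from the data; inconclusive = only one of the two criteria met; inactive = mean below limit and not every replicate reaching it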
rCAG RNA binder: binders of r(CAG) RNA repeats, primary screen, biochemical, fluorescence; r(CAG) RNA repeat, TO-PRO-1 dye displacement fluorescence; inhibition, % at 3 µM; actives 1.3% (n = 370,000); AID 651821, 2012;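 active = inhibition above the plate cutoff, the mean of all test compounds on that plate plus 3 SD, cut at about 35% in these data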;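 also: higher means more dye released from RNA so lower well fluorescence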
APOBEC3G inh: APOBEC3G DNA deaminase inhibitors, primary screen, biochemical, fluorescence, single-stranded DNA substrate, uHTS; DNA dC->dU-editing enzyme APOBEC-3G (Homo sapiens), Q9HC16; actives 0.28% (n = 330,000); recombinant A3G, ssDNA deamination FAM/TAMRA fluorescence; inhibition, % at 20 µM;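 active = inhibition of at least 40% at 20 µM, with no more than 30% in the related APOBEC3A deaminase screen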
Target sequence (Q9HC16 whole entry, looked up): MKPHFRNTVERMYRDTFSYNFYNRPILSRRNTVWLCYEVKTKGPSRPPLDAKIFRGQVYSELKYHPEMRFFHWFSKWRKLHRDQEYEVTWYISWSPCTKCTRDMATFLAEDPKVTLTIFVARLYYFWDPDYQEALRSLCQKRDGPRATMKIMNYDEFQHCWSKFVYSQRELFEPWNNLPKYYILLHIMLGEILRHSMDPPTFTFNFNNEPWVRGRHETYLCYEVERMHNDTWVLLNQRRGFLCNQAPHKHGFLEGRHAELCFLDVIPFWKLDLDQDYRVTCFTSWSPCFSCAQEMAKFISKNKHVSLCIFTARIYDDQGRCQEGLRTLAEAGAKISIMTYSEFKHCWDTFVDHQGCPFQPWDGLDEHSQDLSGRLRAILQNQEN
Hits are given with their value; - = inactive; ? = inconclusive; . = no result given.

SMILES	A3A deaminase	aDG glyco act	PHOSPHO1 inh	ALR H2O2 inh	rCAG RNA binder	APOBEC3G inh
COC(=O)c1ccc(Cn2ccc3ccc(-c4ccc5ccn(Cc6ccc(C(=O)OC)cc6)c5c4)cc32)cc1	.	.	.	.	-	.
CC(CN1CCN(CCOCCO)CC1)CN1c2ccccc2Sc2ccc(Cl)cc21 (centres undefined)	.	-	.	.	-	.
CC(C)Oc1ccc(C2C(C#N)=C(N)Oc3c2oc(CO)cc3=O)cc1 (centres undefined)	-	-	-	-	-	-
COc1ccc(NC(=O)CS(=O)CC(=O)Nc2ccc(OC)c(OC)c2)cc1 (centres undefined)	-	-	-	87	-	-
COCCn1nnnc1C(c1ccccc1OC)N1CCN(c2ccccc2)CC1 (centres undefined)	-	-	-	84	-	-
Brc1c(CSc2nc3ccccc3o2)nc2ncccn12	-	-	-	100	-	-
O=C(O)c1cc(-c2ccc(/C=c3\sc4nc5ccc(Br)cc5n4c3=O)o2)ccc1Cl	.	.	-	93	.	.
Cc1cc(C)cc(N(CC(=O)NCc2ccco2)S(=O)(=O)c2c(C)noc2C)c1	-	-	-	85.7	-	-
COC(=O)c1ccc(OC(=O)c2ccccn2)cc1	-	-	-	96	-	-
COc1ccc(-c2csc(=NCCO)n2-c2ccccc2)cc1	.	-	-	99	-	.
COc1cc(/C=C2\CCc3c2nc2ccccc2c3C(=O)O)cc(OC)c1OC	-	-	-	-	-	-
CC(C)c1ccccc1NC(=S)NCCCn1ccnc1	-	-	-	87	-	-
CCOc1ccc(OCCn2c(=S)[nH]c3c(N)ncnc32)cc1	-	-	-	91	-	-
O=C(O)c1cccc(N/N=C/c2ccc(-c3ccccc3)cc2)c1	.	-	-	.	-	.
COc1ccccc1C1CC(c2cccs2)=NN1C(=O)CCC(=O)O (centres undefined)	-	-	.	-	-	-
CCC(=O)N1CC2(CC(c3cccc(NC(=O)CC(c4ccccc4)c4ccccc4)c3)=NO2)C[C@H]1C(N)=O (some centres undefined)	-	-	-	-	-	-
CCn1c(-c2cc3ccccc3cc2O)n[nH]c1=S	-	-	92.1	98.7	-	-
C=CCN(C(=O)Cn1c(C(=O)OC)cc2oc(C)cc21)c1ccccc1	-	-	74.3	-	-	-
Cc1nc(CNC(=O)CC2C(=O)NCCN2Cc2ccc(F)cc2)cs1 (centres undefined)	-	-	66	-	-	-
Cc1ccccc1NC(=O)Cc1nc(COC(=O)CSc2ccc(F)cc2)cs1	.	-	.	.	-	.
O=C(Nc1ccc(O)cc1)c1cc(S(=O)(=O)N2CCCC2)ccc1Cl	-	-	-	98.9	-	-
Cc1nn(C)cc1CN(C)C(=O)c1cc(COc2ccc(F)cc2F)on1	-	-	64.2	-	-	-
COC(=O)[C@]12C=CCN1[C@H](c1ccccc1)c1c(c3ccccc3n1S(=O)(=O)c1ccc(C)cc1)C2	.	.	.	.	-	.
O=C(c1ccco1)n1nc(-c2ccccc2)nc1NCc1ccco1	-	-	-	78	-	-
Cc1occc1C(=O)N/N=C/C1=C(N2CCOCC2)C(=C/c2ccc(Cl)cc2Cl)/CC1	.	-	.	.	-	.
SMILES	A3A deaminase	aDG glyco act	PHOSPHO1 inh	ALR H2O2 inh	rCAG RNA binder	APOBEC3G inh
O=C(Cn1ccnc1)c1ccc(O)c(O)c1	-	-	.	90	-	-
CN(C)S(=O)(=O)c1ccc(-c2cn3ccccc3n2)cc1	-	-	-	99.3	-	-
COc1ccc(S(=O)(=O)Cc2ccc(C(=O)N3CCN(C4CCCCC4)CC3)o2)cc1	-	-	-	92	.	-
O=C(N[C@@H](Cc1cccnc1)C(=O)N1CCC[C@H]1C(=O)NC1CCCC1)C1CCCC1	.	.	.	.	-	.
COc1ccc(-c2noc(CSc3nc(N)c(-c4ccccc4)c(=O)[nH]3)n2)cc1OC	-	-	-	99.5	-	-
O=C(NCC1CC1)Nc1cccs1	-	-	-	99	-	-
O=S1(=O)c2ccc(N3CCCC3)cc2Oc2ccccc2CN1Cc1cn(Cc2cccc(F)c2)nn1	.	.	.	.	-	.
CCn1c(SCC(=O)N/N=C/C(C)=C\c2ccco2)nnc1-c1ccccc1	-	-	-	-	-	-
COC(=O)[C@]12C[C@H](CC(=O)NCCCN3CCCC3=O)C(=O)N(Cc3ccc(Cl)cc3Cl)C1=C[C@H](C(C)(C)C)O[C@@H]2C	.	.	.	.	-	.
COC(=O)[C@H]1C[C@@]2(n3ccc4ccccc43)c3ccccc3N[C@H]2N1	.	.	.	.	-	.
CCCCN1CC(=O)N2[C@H](C[C@@]3(n4ccc5ccccc54)c4ccccc4N(S(=O)(=O)c4ccccc4)[C@@H]23)C1=O	.	.	.	.	-	.
CC(C)NC(=O)Nc1cccs1	-	-	-	97	-	-
COCCNC(=O)/C(C#N)=C/c1ccc(O)cc1	-	-	-	87.3	-	-
COc1ccc(CNC(=O)C2CSC(c3ccc(OC)cc3)N2C(C)=O)cc1 (centres undefined)	-	-	-	85	-	-
COC(=O)[C@]12C[C@H](CC(=O)NCc3cccc(C(F)(F)F)c3)C(=O)N(Cc3ccccc3)C1=C[C@H](COCc1ccccc1)O[C@@H]2C	.	.	.	.	-	.
Brc1ccc(CN2CCN(c3ccccc3)CC2)o1	-	-	-	97	-	-
C[C@H]1CCCC(=O)N[C@@H](c2ccccc2)[C@@H](C)CCCC(=O)N[C@H]1c1ccccc1	.	.	.	.	-	.
CNc1ccc(-c2cccc(C(=O)N3CCOCC3)c2)cn1	.	-	.	.	-	.
CCOc1cc(C(=S)N2CCCC2)ccc1O	-	-	-	.	-	-
COC1=C/C(=C/c2c(O)c(C#N)c3ccccn23)C=CC1=O	-	-	-	91.2	-	-
COC(=O)C1=C(C)N(Cc2ccccc2C(F)(F)F)C(=NCc2ccc3c(c2)OCO3)NC1c1ccc(C(F)(F)F)cc1 (centres undefined)	.	.	.	.	-	.
COC(=O)[C@]12C[C@H](CC(=O)NCc3ccccc3)C(=O)N(Cc3ccc(Cl)cc3Cl)C1=C[C@H](C1CCCC1)O[C@@H]2C	.	.	.	.	-	.
Cc1[nH]c2ccccc2c1CC(=O)Nc1ccc(N(C)c2cccnc2)c(-c2ccc(F)c(F)c2)c1	.	.	.	.	-	.
CCOC(=O)[C@]12CCCC3=C1N(CCC3)C(=O)[C@@H](CC(=O)N1CCC(c3ccccc3)CC1)C2	.	.	.	.	-	.
CC(C)(C)OC(=O)NCCCc1ccc2c(c1)[C@]1(CCC[C@@H](OCc3ccccc3)[C@@H]1NC(=O)CCc1ccccc1)C(=O)N2Cc1ccccc1	.	.	.	.	-	.
CNc1ccccc1/C(O)=C(\C#N)C(=O)NCc1cccs1	.	.	.	.	-	.
CN(CCOC(=O)CSc1ccccc1)C1CN(Cc2cn(Cc3ccccc3F)nn2)S(=O)(=O)C1 (centres undefined)	.	.	.	.	-	.
